The record followed here is PubChem BioAssay (NCATS).

In test [1] the target is Cytochrome P450 3A7 (Homo sapiens) (UniProt P24462). The experiment in a line: Cytochrome P450 family 3 subfamily A member 7 (CYP3A7) small molecule antagonists: luciferase biochemical qHTS assay (AID 1963596). Also: % is scaled to controls: 0 for no effect and ±100 for the full control effect; nearly all actives have a fitted effect of over 40% in size. The gist of the method:
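Enzyme-substrate mix + cpd (DMSO), 10 min RT; + NADPH regen system, 1 h RT; + luciferin detection reagent, 20 min RT; luminescence read. Proluciferin substrate, P450-Glo format, 1536-well qHTS.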
In general terms: qHTS replaces the single test concentration by a dilution series.

Test [2] is described as follows: Viability qHTS for spleen associated tyrosine kinase inhibitor (SYKi) naive MV4-11 cells (AID 1963823). Also: nearly all actives have a fitted effect of over 40% in size. Also: potency is read from the fitted curve at half-maximal effect. The gist of the method:
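Read-out: CellTiter-Glo luminescence. Exposure: 72 hr, 37 C, 5% CO2, 95% humidity. Cells: MV4-11 without SYK inhibitor history, 500/well, qHTS format.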

The nature of test [3]: Viability qHTS for spleen associated tyrosine kinase inhibitor (SYKi) drug resistant MV4-11 cells (AID 1963824). Also: nearly all actives have a fitted effect of over 35% in size. Also: potency is read from the fitted curve at half-maximal effect. The gist of the method: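 SYK-inhibitor-resistant MV4-11 AML cells were seeded at 500 per well onto compound and cultured 72 hours (37 °C, 5% CO2). CellTiter-Glo was then added, and after 10 min at room temperature, luminescence gave viability.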
Test [4] is described as follows: Cellular viability qHTS for adrenocortical cancer (ACC) cell line SW-13 (AID 1963989).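 Also: cells grown in serum-free medium with ITS supplement; % is scaled to controls: 0 for no effect and ±100 for the full control effect; nearly all actives have a fitted effect of over 65% in size.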 The conditions noted are these: SW-13 ACC cells viability, CellTiter-Glo, 48 h; activity (max response): active compounds read low. In short, it runs like this: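 SW-13 cells in ITS-supplemented serum-free DMEM were plated overnight, then exposed for 48 h at 37C to compound titrations (up to 46 uM final). Viability was read by CellTiter-Glo luminescence; four-parameter logistic fits gave IC50 and efficacy.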

Test [5] can be described thus: Cellular viability qHTS for adrenocortical cancer (ACC) cell line NCI-H295R (AID 1963990).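 Also: 0% = DMSO only wells and -100% = full killing with cytotoxic reference compound; nearly all actives have a fitted effect of over 60% in size.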 The gist of the method:
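Luminescent ATP read-out (CellTiter-Glo, 20 min RT) after 48 h drug exposure of NCI-H295R cells; a titration up to 46 uM final. Data normalized to doxorubicin (100% inhibition) and DMSO (0%); 4-parameter fit gives IC50, max response.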

“And” between values parts separate entries of the source, which are not always exact repeats. Identical values can stand only once. Records with an inconclusive call do not appear. Values without a mark were called inactive. The source made the active and inactive calls. Calls follow the shape of the dose curve; as a rule, active = well fitted curve in the direction sought with a large enough effect; inconclusive = small, poorly fitted or top-dose-only effect, or another doubt; inactive = no such curve, though single readings can be large; an effect the other way counts as inactive or inconclusive.

Cytochrome P450 3A7 (Homo sapiens), sequence (P24462 whole entry, looked up): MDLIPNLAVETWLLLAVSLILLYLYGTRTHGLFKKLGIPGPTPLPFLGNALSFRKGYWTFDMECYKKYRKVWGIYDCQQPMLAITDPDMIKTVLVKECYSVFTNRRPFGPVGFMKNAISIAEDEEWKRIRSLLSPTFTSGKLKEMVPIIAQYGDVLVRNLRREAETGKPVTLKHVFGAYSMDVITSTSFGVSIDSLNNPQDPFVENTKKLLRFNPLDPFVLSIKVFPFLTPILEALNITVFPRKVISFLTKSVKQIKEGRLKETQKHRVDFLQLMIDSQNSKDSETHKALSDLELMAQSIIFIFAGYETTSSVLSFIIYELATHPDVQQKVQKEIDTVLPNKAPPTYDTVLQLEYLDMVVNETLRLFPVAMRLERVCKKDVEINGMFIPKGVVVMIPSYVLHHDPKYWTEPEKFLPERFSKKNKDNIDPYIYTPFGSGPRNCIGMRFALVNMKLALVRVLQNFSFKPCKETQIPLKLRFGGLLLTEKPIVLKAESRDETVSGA

For the molecule `CCC(C)C(C)(COC(N)=O)COC(N)=O` (stereo unspecified), the Potency entry in test [1], in test [2], in test [3] and in test [5] was “inactive” throughout. Moreover, in test [4], the activity (max response) was 2.89%.

For the molecule `CCN(CC)CCOC(=O)C(O)(c1ccccc1)c1ccccc1`, the Potency entry in test [1], in test [2], in test [3] and in test [5] was “inactive” in each case. In addition, the activity (max response) in test [4] was 1.88%.

Take `N[C@@H]1C[C@H]1c1ccccc1`: the Potency entry in test [1] was “inactive”. In addition, the Potency in test [2] was 16.6 µM (active); in test [3], 11.9 µM (active) and 3.72 µM (active). Also, the activity (max response) in test [4] is 6.98%.

Turning to `CC(C)NC(C)C`, the Potency entry in test [1], in test [2], in test [3] and in test [5] was “inactive” throughout. For the same molecule, the activity (max response) in test [4] is 17.3%.

As to `CN1[C@@H]2CC[C@H]1CC(OC(=O)c1cc(Cl)cc(Cl)c1)C2` (stereo partly specified), the Potency result in test [1], in test [2] and in test [3] was “inactive” each time. Besides, the activity (max response) in test [4] was -16.8%.

For the molecule `ClCc1cccc(Cl)c1`, the Potency entry in test [1], in test [2], in test [3] and in test [5] was “inactive” each time. The activity (max response) in test [4] was 11%.

Regarding `O=C(O)COc1ccccc1`, the Potency result in test [1], in test [2], in test [3] and in test [5] was “inactive” in each case. Also, in test [4], the activity (max response) is 18.4%.

On to `Oc1cccc2cccnc12`, for which the Potency result in test [1], in test [2], in test [3] and in test [5] was “inactive” each time. Also, the activity (max response) in test [4] was -4.07% and 11.1%.

`CC1OC(C)OC(C)O1` (stereo unspecified): the Potency result in test [1], in test [2], in test [3] and in test [5] was “inactive” in each case. In addition, the activity (max response) in test [4] was 14%.

In the case of `COC(=O)[C@@H](N)CCCN/C(N)=N/[N+](=O)[O-]`, the Potency entry in test [1], in test [2] and in test [3] was “inactive” each time. Further, in test [4], the activity (max response) was 3%.

On to `CC(=O)C1CCOC1=O` (stereo unspecified), for which the Potency entry in test [1], in test [2], in test [3] and in test [5] was “inactive” in each case. In addition, the activity (max response) in test [4] is 9.4%.

Regarding `CC(C)NCC(O)c1ccc([N+](=O)[O-])cc1` (stereo unspecified), the Potency entry in test [1], in test [2] and in test [3] was “inactive” each time. Moreover, the activity (max response) in test [4] is -6.95%.

As for `CC(C)(C)NC[C@H](O)c1ccc(O)cc1Cl`, the Potency result in test [1], in test [2], in test [3] and in test [5] was “inactive” in each case. The activity (max response) in test [4] was 9.97%.
